Several values for one entry are separate records, joined by “and”; a condition that tells them apart may be missing. Equal entries are not always repeated. Inconclusive results are not listed. Where a call stands in place of a potency, no number is given. Where a structure was tested more than once in an assay, its records may differ in their call. Activity calls are given as the source filed them. Unless noted, calls come from the whole dose curve; as a rule, active = well fitted curve in the direction sought with a large enough effect in the repeat runs; inconclusive = weak or mixed curves; inactive = no such curve, though single readings can be large; an effect the other way counts as inactive or inconclusive.
What was measured:
[1] = qHTS assay to identify small molecule agonists of the peroxisome proliferator-activated receptor delta (PPARd) signaling pathway - cell viability counter screen (AID 743211); note: nearly all actives have a fitted effect of over 55% in size
Summary of the method: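 Counter screen for cytotoxicity run in parallel with the PPARd reporter screen. Beta-lactamase reporter HEK293H cells exposed to compounds 17 h; ATP-based CellTiter-Glo luminescence quantified viability.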

[2] = biological target: Peroxisome proliferator-activated receptor delta (Homo sapiens) (UniProt Q03181); assay: qHTS assay to identify small molecule agonists of the peroxisome proliferator-activated receptor delta (PPARd) signaling pathway (AID 743212; calls by dose curve)
Chain of Peroxisome proliferator-activated receptor delta (Homo sapiens) (Q03181 whole entry, looked up): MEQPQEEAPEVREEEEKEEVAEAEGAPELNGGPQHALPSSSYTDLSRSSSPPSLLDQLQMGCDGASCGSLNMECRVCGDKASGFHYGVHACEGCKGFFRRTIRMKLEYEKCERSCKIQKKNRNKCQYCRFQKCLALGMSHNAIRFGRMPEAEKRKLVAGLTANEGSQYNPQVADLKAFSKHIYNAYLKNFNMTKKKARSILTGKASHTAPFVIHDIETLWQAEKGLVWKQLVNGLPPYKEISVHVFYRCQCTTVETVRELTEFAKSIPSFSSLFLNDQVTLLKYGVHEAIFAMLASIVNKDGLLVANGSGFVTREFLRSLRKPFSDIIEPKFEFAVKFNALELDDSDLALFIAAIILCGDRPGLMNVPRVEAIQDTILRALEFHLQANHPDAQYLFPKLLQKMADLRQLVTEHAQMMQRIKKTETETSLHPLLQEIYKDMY
Summary of the method: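 GeneBLAzer PPARd UAS-bla HEK293H cells (beta-lactamase reporter under UAS control), plated and rested 5 h at 37 C, then exposed to compounds in DMSO at 37 C; LiveBLAzer B/G FRET substrate added, 2 h room temperature, fluorescence read.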

[3] = qHTS assay to identify small molecule antagonists of the peroxisome proliferator-activated receptor delta (PPARd) signaling pathway - cell viability counter screen (AID 743213); note: nearly all actives have a fitted effect of over 50% in size; note: potency is the fitted concentration of half-maximal effect
Summary of the method: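 PPARd-bla HEK293H cells (3000/well) got compound plus 300 nM L165041 agonist for 17 h at 37 C. Viability in the same wells came from CellTiter-Glo luminescence after 30 min at room temperature.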

[4] = biological target: Peroxisome proliferator-activated receptor delta (Homo sapiens) (UniProt Q03181); assay: qHTS assay to identify small molecule antagonists of the peroxisome proliferator-activated receptor delta (PPARd) signaling pathway (AID 743215; active = well fitted inhibition curve with a large enough effect in the signal ratio in the repeat runs, not every such curve was filed as active; the % refers to the signal ratio;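 note: cells stimulated with agonist L165041 at 300 nM final during compound exposure; series mostly up to about 62 µM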)
Summary of the method: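 Read-out is beta-lactamase FRET fluorescence, measured 2 h after substrate addition at room temperature. Beforehand, UAS-bla HEK293H cells carrying the PPARd reporter were exposed to compounds with L165041 at 300 nM final for 17 h at 37 C.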

[5] = qHTS assay to identify small molecule agonists of the farnesoid-X-receptor (FXR) signaling pathway - cell viability counter screen (AID 743218); note: nearly all actives have a fitted effect of over 45% in size
Summary of the method: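 HEK 293T FXR-bla cells; 5 h pre-incubation, 16 h compound exposure at 37 C; LiveBLAzer substrate 2 h RT, then CellTiter-Glo 30 min RT, luminescence.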

[6] = biological target: Vitamin D3 receptor (Homo sapiens) (UniProt P11473); assay: qHTS assay to identify small molecule agonists of the vitamin D receptor (VDR) signaling pathway (AID 743222; calls by dose curve)
Chain of Vitamin D3 receptor (Homo sapiens) (P11473 whole entry, looked up): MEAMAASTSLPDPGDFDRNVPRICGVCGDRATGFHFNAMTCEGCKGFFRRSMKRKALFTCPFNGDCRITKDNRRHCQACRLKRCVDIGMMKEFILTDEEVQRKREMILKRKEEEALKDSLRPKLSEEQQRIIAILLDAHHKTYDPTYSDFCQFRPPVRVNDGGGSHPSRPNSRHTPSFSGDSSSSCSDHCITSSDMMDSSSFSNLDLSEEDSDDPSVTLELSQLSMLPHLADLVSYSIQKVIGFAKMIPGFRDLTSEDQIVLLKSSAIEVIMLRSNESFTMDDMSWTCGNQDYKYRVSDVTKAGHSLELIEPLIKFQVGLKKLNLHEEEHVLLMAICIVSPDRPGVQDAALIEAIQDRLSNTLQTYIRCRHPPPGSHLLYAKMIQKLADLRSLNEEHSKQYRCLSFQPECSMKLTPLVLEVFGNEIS
Summary of the method: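 VDR-bla cells, 2,000/well; 4 h preincubation 37C; cpd (DMSO) 16 h; LiveBLAzer B/G substrate 2 h RT; fluorescence intensity read.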

[7] = biological target: Vitamin D3 receptor (Homo sapiens) (UniProt P11473); assay: qHTS assay to identify small molecule antagonists of the vitamin D receptor (VDR) signaling pathway (AID 743223; active = well fitted inhibition curve with a large enough effect in the signal ratio in the repeat runs, not every such curve was filed as active; the % refers to the signal ratio)
Summary of the method: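 Cells carrying a VDR-driven beta-lactamase reporter (VDR-bla) were co-treated with compound and 3 nM final 1alpha,25-dihydroxyvitamin D3 for 16 h at 37C; reporter activity was measured as FRET substrate fluorescence after 2 h at room temperature.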

[8] = qHTS assay to identify small molecule agonists of the vitamin D receptor (VDR) signaling pathway - cell viability counter screen (AID 743224); note: nearly all actives have a fitted effect of over 50% in size; note: potency is the fitted concentration of half-maximal effect
Summary of the method: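 Luminescence from CellTiter-Glo, read after 30 min at room temperature, reports viability of VDR-bla cells treated with compounds for 16 h at 37C in the wells used for the beta-lactamase FRET read.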

[9] = qHTS assay to identify small molecule antagonists of the vitamin D receptor (VDR) signaling pathway - cell viability counter screen (AID 743225); note: nearly all actives have a fitted effect of over 50% in size; note: potency is the fitted concentration of half-maximal effect
Summary of the method: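 HEK293T VDR-bla; cpd + 1a,25-(OH)2D3 3 nM final, 16 h 37C/5% CO2; B/G FRET substrate 2 h RT; then CellTiter-Glo 30 min RT, luminescence.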

[10] = qHTS assay to identify small molecule agonists of the NFkB signaling pathway - cell viability counter screen (AID 1159515; calls by dose curve; note: nearly all actives have a fitted effect of over 55% in size; note: potency is the fitted concentration of half-maximal effect)
Summary of the method: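 Luminescence from CellTiter-Glo (30 min, room temperature) gives viability, measured in the same wells as the beta-lactamase reporter read. Cells were NFkB-bla ME-180, 2,000 per well, treated 5 hr with compounds.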

[11] = qHTS assay to identify small molecule agonists of the endoplasmic reticulum stress response signaling pathway (AID 1159516; active = well fitted activation curve with a large enough effect in the signal ratio in the repeat runs, not every such curve was filed as active; the % refers to the signal ratio; note: potency is the fitted concentration of half-maximal effect)
Summary of the method: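 Read-out is beta-lactamase cleavage of a FRET substrate (405 nm excitation; 460 and 530 nm emissions) in ESRE-bla HeLa cells after a 5 hr compound exposure at 37 C. Substrate incubation ran 2 hr at room temperature.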

[12] = qHTS assay to identify small molecule agonists of the endoplasmic reticulum stress response signaling pathway - cell viability counter screen (AID 1159517; calls by dose curve;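 note: HeLa cells carrying an ER stress response element beta-lactamase reporter; series mostly up to about 61 µM; nearly all actives have a fitted effect of over 50% in size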)
Summary of the method: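 Luminescence readout: CellTiter-Glo, 30 min RT, same wells as the ESRE-bla reporter read. HeLa ESRE-bla, 1,500 cells/well, o/n 37 C; cpd 5 hr 37 C/5% CO2.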

[13] = qHTS assay to identify small molecule antagonists of the retinoid-related orphan receptor gamma (ROR-gamma) signaling pathway - cell viability counter screen (AID 1159520); note: nearly all actives have a fitted effect of over 50% in size; note: potency is the fitted concentration of half-maximal effect
Summary of the method: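 Tet-on ROR gamma CHO cells (1,000/well) were plated 4 hr, given compounds in DMSO for 2 hr at 37 C, then induced with 1 uM final doxycycline for 16 hr. Viability was read as ATP by CellTiter-Glo luminescence after 30 min.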

[14] = biological target: Nuclear receptor ROR-gamma (Homo sapiens) (UniProt P51449); assay: qHTS assay to identify small molecule antagonists of the retinoid-related orphan receptor gamma (ROR-gamma) signaling pathway (AID 1159521; note: nearly all actives have a fitted effect of over 50% in size; note: potency is the fitted concentration of half-maximal effect)
Summary of the method: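 Cells were plated, rested 4 h at 37 C, exposed to compounds for 2 h, then given 1 uM final doxycycline hyclate to induce RORγ expression. After 16 h, ONE-Glo luminescence from the ROR response element reporter was measured.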

[15] = qHTS assay to identify small molecule agonists of the AP-1 signaling pathway - cell viability counter screen (AID 1159525; calls by dose curve; note: nearly all actives have a fitted effect of over 55% in size; note: potency is the fitted concentration of half-maximal effect)
Summary of the method: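 ME-180 AP-1-bla, 2500 cells/well, Opti-MEM + 0.5% dialyzed FBS; overnight 37 °C; cpd 15-pt titration, 5 h 37 °C; CellTiter-Glo 30 min RT; luminescence read; normalised to TOAB and DMSO controls.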

[16] = qHTS assay to identify small molecule antagonists of the farnesoid-X-receptor (FXR) signaling pathway - cell viability counter screen (AID 743221; active = well fitted cell-killing curve with a large enough effect in the repeat runs, not every such curve was filed as active; note: nearly all actives have a fitted effect of over 50% in size)
Summary of the method: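 Multiplexed counter screen: viability of FXR-bla HEK 293T cells under agonist stimulation by chenodeoxycholic acid (50 uM, final) and test compound for 16 h at 37 C, measured by CellTiter-Glo luminescence in the reporter wells.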

[17] = qHTS assay to identify small molecule agonists of the AP-1 signaling pathway (AID 1159526; calls by dose curve)
[18] = biological target: Bile acid receptor (Homo sapiens) (UniProt Q96RI1); assay: qHTS assay to identify small molecule antagonists of the farnesoid-X-receptor (FXR) signaling pathway (AID 743217; active = well fitted inhibition curve with a large enough effect in the signal ratio in the repeat runs, not every such curve was filed as active; the % refers to the signal ratio)
Chain of Bile acid receptor (Homo sapiens) (Q96RI1 whole entry, looked up): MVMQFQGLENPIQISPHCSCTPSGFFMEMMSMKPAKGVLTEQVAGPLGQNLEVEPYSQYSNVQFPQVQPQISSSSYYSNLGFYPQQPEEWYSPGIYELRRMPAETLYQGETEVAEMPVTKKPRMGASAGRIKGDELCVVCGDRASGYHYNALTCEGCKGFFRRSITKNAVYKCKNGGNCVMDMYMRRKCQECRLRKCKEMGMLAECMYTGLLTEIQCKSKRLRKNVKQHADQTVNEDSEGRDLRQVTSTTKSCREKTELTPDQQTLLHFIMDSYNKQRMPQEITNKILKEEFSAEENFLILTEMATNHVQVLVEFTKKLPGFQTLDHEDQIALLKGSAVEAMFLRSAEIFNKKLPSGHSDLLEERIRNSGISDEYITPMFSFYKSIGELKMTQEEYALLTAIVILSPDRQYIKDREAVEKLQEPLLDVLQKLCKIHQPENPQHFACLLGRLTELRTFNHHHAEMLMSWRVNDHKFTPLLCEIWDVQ
Summary of the method: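 HEK 293T FXR-UAS-bla, 5000 cells/well; compound + CDCA 50 uM final; 16 h, 37 °C; B/G FRET substrate 2 h RT; fluorescence.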

[19] = biological target: Bile acid receptor (Homo sapiens) (UniProt Q96RI1); assay: qHTS assay to identify small molecule agonists of the farnesoid-X-receptor (FXR) signaling pathway (AID 743220; active = well fitted activation curve with a large enough effect in the signal ratio in the repeat runs, not every such curve was filed as active; the % refers to the signal ratio)
Summary of the method: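 Beta-lactamase reporter under UAS control in GeneBLAzer FXR HEK 293T cells (5000/well) measured with LiveBLAzer FRET substrate after 2 h at room temperature. Compound exposure lasted 16 h at 37C.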

[20] = biological target: Retinoic acid receptor RXR-alpha (Homo sapiens) (UniProt P19793); assay: qHTS assay to identify small molecule agonists of the RXR signaling pathway (AID 1159527; calls by dose curve; note: nearly all actives have a fitted effect of over 35% in size)
Chain of Retinoic acid receptor RXR-alpha (Homo sapiens) (P19793 whole entry, looked up): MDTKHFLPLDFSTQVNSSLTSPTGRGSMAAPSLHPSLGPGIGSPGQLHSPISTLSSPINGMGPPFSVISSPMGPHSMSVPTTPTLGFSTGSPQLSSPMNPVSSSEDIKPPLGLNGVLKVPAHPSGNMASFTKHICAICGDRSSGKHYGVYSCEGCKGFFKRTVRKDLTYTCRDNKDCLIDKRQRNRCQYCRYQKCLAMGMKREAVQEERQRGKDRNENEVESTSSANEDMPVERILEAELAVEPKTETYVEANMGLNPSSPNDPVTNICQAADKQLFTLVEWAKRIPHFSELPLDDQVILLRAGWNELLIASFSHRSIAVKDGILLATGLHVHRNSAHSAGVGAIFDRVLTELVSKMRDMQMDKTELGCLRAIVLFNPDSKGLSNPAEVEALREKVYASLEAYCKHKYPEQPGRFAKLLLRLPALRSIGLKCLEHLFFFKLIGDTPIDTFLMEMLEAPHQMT
Summary of the method: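 Cells plated at 2,000/well, rested 5 hr at 37 C, pin-dosed with DMSO compound solutions, incubated 16 hr, then loaded with B/G FRET substrate for 2 hr at RT before dual-emission fluorescence reading.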

Row | Compound | Potency [1] | outcome [2] | Potency [3] | outcome [4] | Potency [5] | outcome [6] | outcome [7] | Potency [8] | Potency [9] | Potency [10] | Potency [11] | Potency [12] | Potency [13] | Potency [14] | Potency [15] | Potency [16] | Potency [17] | Potency [18] | outcome [19] | Potency [20]
1 | C[C@]12CC[C@@H]3c4ccc(O)cc4CC[C@H]3[C@@H]1CC[C@H]2O | inactive | inactive | inactive | inactive | inactive | inactive | inactive | inactive | inactive | inactive | inactive | inactive | inactive | 17.5 µM (active) | inactive | – | – | – | – | –
2 | CC(=O)Oc1c(C)c(C)c2c(c1C)CC[C@@](C)(CCC[C@H](C)CCC[C@H](C)CCCC(C)C)O2 | inactive | inactive | inactive | – | – | inactive | inactive | 49 µM (active) and inactive | inactive | inactive | inactive | inactive | inactive | inactive | inactive | inactive | inactive | – | – | –
3 | c1ccc2cc3ccccc3cc2c1 | inactive | inactive | inactive | inactive | inactive | inactive | inactive | inactive | inactive | inactive | 56.7 µM (active) | inactive | inactive | inactive | inactive | inactive | inactive | inactive | inactive | inactive
4 | OC[C@@H](O)[C@@H](O[C@@H]1O[C@H](CO)[C@H](O)[C@H](O)[C@H]1O)[C@H](O)[C@@H](O)CO | inactive | – | inactive | – | inactive | inactive | inactive | inactive | inactive | inactive | inactive | inactive | inactive | inactive | inactive | inactive | inactive | – | – | inactive
5 | CCCCCCCC/C=C\CCCCCCCC(=O)O | inactive | inactive | inactive | inactive | inactive | – | – | inactive | inactive | inactive | inactive | inactive | inactive | inactive | inactive | inactive | inactive | inactive | inactive | –
6 | Cc1cccc(Nc2ccccc2C(=O)O)c1C | inactive | – | inactive | inactive | – | – | – | inactive | inactive | inactive | inactive | inactive | inactive | inactive | inactive | inactive | inactive | – | – | inactive
7 | O=Cc1ccccc1C=O | inactive | inactive | 24.5 µM (active) and inactive | inactive | – | – | – | inactive | 21.9 µM (active) and inactive | inactive | inactive | inactive | 7.7 µM (active) and inactive | 17.2 µM (active) and inactive | inactive | inactive | inactive | – | – | inactive
8 | CC/C=C\C/C=C\C/C=C\CCCCCCCC(=O)O | inactive | inactive | inactive and 34.7 µM (active) | – | inactive | inactive | inactive | inactive and 49 µM (active) | inactive | inactive | inactive | inactive | inactive | inactive | inactive | – | inactive | inactive | inactive | –
9 | CC(=O)Oc1ccc(C(c2ccc(OC(C)=O)cc2)c2ccccn2)cc1 | inactive | inactive | inactive | inactive | inactive | – | inactive | inactive | inactive | 546 nM (active) and 1.07 µM (active) | inactive | – | inactive | inactive | 109 nM (active) and 952 nM (active) | – | – | – | – | –
10 | O=C(O)c1ccc(O)cc1 | inactive | inactive | inactive | inactive | – | – | – | inactive | inactive | inactive | inactive | – | inactive | inactive | inactive | – | inactive | inactive | inactive | inactive
11 | Cc1ccc2c(c1)C(=O)OC2=O | inactive | inactive | inactive | inactive | – | inactive | inactive | inactive | inactive | inactive | inactive | – | inactive | – | inactive | inactive | inactive | – | – | inactive
12 | NC[C@H](O)c1ccc(O)c(O)c1 | inactive | – | inactive | – | inactive | – | – | inactive | inactive | inactive | inactive | – | inactive | inactive | inactive | inactive | inactive | – | – | inactive
13 | O=C(O)CCCCCCCCCCCC(=O)O | inactive | inactive | inactive | inactive | inactive | inactive | inactive | inactive | inactive | inactive | inactive | – | inactive | 53.6 µM (active) and inactive | inactive | – | inactive | inactive | inactive | –
14 | CCCCCCCCCCCCO | inactive | inactive | inactive | inactive | – | inactive | inactive | inactive | inactive | inactive | inactive | – | inactive | inactive | inactive | inactive | inactive | inactive | inactive | –
15 | C1COCCN1 | inactive | inactive | inactive | inactive | inactive | inactive | inactive | inactive | inactive | inactive | inactive | – | inactive | inactive | inactive | inactive | inactive | – | – | inactive
16 | CC1(C)NC(=O)N(c2ccc([N+](=O)[O-])c(C(F)(F)F)c2)C1=O | inactive | – | inactive | – | inactive | inactive | inactive | inactive | inactive | inactive | inactive | – | inactive | 17.2 µM (active) and 18.8 µM (active) | inactive | – | inactive | inactive | inactive | –
17 | C=CN1CCCC1=O | inactive | inactive | inactive | inactive | inactive | – | – | inactive | inactive | inactive | inactive | – | inactive | inactive | inactive | – | inactive | – | – | inactive
